High-throughput results: PubChem, several laboratories
CendR NRP1 mod: NRP-1/CendR interaction modulation; 360,000 compounds, 0.85% hits; O14786; AID 602438; FAM-RPARPAR peptide binding to NRP-1, fluorescence polarization; inhibition, % at 25 µM;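 active = inhibition or corrected inhibition above about 18%, plus a signal ratio from 0.5 to 1.5, limit read from the data, passing the limit was not always enough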
sPLA2-III inh: Blocks human group III sPLA2 activity; 370,000 compounds, 0.56% hits; inhibition, % at 12.2 µM; AID 743126; QFRET BODIPY PC-A2 liposome hydrolysis, fluorescence;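 active = inhibition above mean plus 3 SD of compounds lying within the high and low control bounds, cut at about 19% in these data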;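 also: 0% = median of test compound wells and 100% = no enzyme DMSO wells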
ADAM10 inh: inhibits human ADAM10; recombinant ADAM10, EDANS/DABCYL FRET peptide cleavage, 3 h; inhibition, % at 7 µM; 370,000 compounds, 0.62% hits; O14672;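 active = inhibition above a per-campaign cutoff equal to the mean of compounds falling between control-based bounds plus 3 SD, cut at about 20% in these data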;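 also: 0% = DMSO wells while the 100% control is not disclosed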
proKLK7 act: proKLK7 (human) activation, primary screen; P49862; purified proKLK7, EDANS-DABCYL substrate fluorescence; 100% is mature enzyme control, 0% vehicle; activation, % at 7 µM; 370,000 compounds, 0.9% hits; AID 652039;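 active = activation above the mean of all tested compounds plus 3 SD, computed per campaign excluding outliers beyond control limits, cut at about 13% in these data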
ADAM17 inh: inhibits human ADAM17 | P78536 | inhibition, % at 6.95 µM | recombinant ADAM17, EDANS/DABCYL FRET peptide cleavage | 370,000 compounds, 0.83% hits | AID 720648;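 active = inhibition above the mean of compounds lying between control limits plus 3 SD, set per campaign, cut at about 8.5% in these data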;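 also: 0% = DMSO-only wells as the low control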
Target sequence (P78536 215-824 limits assumed): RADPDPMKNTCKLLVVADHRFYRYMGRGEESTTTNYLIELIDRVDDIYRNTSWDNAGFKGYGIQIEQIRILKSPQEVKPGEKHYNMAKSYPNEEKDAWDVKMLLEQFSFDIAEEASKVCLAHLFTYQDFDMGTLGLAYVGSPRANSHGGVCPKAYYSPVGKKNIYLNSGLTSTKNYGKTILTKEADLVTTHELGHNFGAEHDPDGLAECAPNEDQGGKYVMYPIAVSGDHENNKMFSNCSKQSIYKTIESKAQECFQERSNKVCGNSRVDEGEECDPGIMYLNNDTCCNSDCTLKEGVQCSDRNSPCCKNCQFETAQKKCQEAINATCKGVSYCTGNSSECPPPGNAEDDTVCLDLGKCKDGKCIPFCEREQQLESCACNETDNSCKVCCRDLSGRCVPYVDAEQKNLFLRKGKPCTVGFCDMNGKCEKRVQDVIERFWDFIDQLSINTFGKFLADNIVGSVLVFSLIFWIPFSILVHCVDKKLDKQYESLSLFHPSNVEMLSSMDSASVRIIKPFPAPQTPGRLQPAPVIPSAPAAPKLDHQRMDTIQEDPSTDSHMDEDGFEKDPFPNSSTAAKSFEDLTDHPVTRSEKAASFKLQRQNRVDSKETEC
An asterisk follows results filed as active; · = no result given; ! = not confirmed by another sample. In the library only some 3.4% were active in any assay of this set; here they are far more common.

SMILES | CendR NRP1 mod | sPLA2-III inh | ADAM10 inh | proKLK7 act | ADAM17 inh
O=C(CN1C(=O)CN=C(c2ccccc2)c2cc(Cl)ccc21)NC1CCCCC1 | · | 12.3 | -0.2 | 0.0 | 6.0
Cc1ccccc1NC(=NCCCN1CC1)Nc1ccccc1C | 40.5* | 5.8 | -7.0 | 0.9 | -0.5
COC(=O)C1C(c2ccc(F)cc2)CC2CCC1N2C (stereo unspecified) | · | -0.4 | -6.8 | -0.1 | -1.8
c1ccc(CNC2=NCCS2)cc1 | 21.4* | 8.6 | -5.0 | 0.3 | -4.5
CN1c2ccc(Br)cc2[C@H]2NCC[C@H]2[C@H]1CO | · | -1.4 | -150.7 | 1.0 | -34.9
N=c1c2c(-c3ccccc3)c(-c3ccccc3)n(Cc3ccccc3)c2ncn1C1CCC(O)CC1 (stereo unspecified) | · | 1.7 | 1.2 | -0.3 | -0.1
CC1NC(=O)NC(=O)C1Br (stereo unspecified) | 35.9* | 3.5 | 2.8 | 0.2 | -0.3
CC1=C[C@@H]2c3cccc4[nH]cc(c34)C[C@H]2N(C)C1 | 44.2* | -52.4 | -60.8 | 2.2 | -25.4
O=C1CC2OCC=C3CN4CCC56c7ccccc7N1C5C2C3CC46O (stereo unspecified) | -9.2 | 0.4 | -6.0 | 0.0 | 0.2
CN1C(=O)[C@@]23C[C@]4(c5c[nH]c6ccccc56)c5ccccc5N(S(=O)(=O)c5ccccc5)[C@@H]4N2C(=O)[C@@H]1SS3 | · | -11.8 | -1.5 | · | -2.4
CO[C@H]([C@H](C)/C=C/N(C)C=O)[C@@H](C)C(=O)CC[C@H](C)[C@H](O)[C@H](C)[C@H]1OC(=O)/C=C/C(C)=C/[C@H](O)[C@H](OC)C[C@@H]2C=CC[C@@H](C[C@H](OC)[C@@H](CO)[C@@H](OC)C[C@@H](OC)[C@@H]1C)O2 | · | -12.1 | 4.9 | · | -0.6
CC(=O)c1ccc2c(c1)C1C(Cl)C(Sc3ccccc3[N+](=O)[O-])CC1C(C(=O)O)N2 (stereo unspecified) | 31.2* | -7.1 | 6.0 | -0.9 | 1.6
O=C1CC[C@@]2(O)[C@H]3Cc4ccc(O)c5c4[C@@]2(CCN3CC2CC2)C1O5 (stereo partly specified) | · | -15.7 | 5.3 | -0.3 | -1.4
O=c1c2ccccc2nc(-c2ccco2)n1-c1ccccn1 | 32.4* | -1.2 | -3.1 | -0.1 | -3.1
CCCCOc1ccc(CCN)cc1Cl | 1.6 | 3.2 | 6.0 | -0.4 | 2.6
CCCCC1(CN2CCCC2=O)C(=O)NC(=O)NC1=O | 23.4* | -2.4 | -1.8 | -0.1 | -6.0
COC(=O)C1(N(C)c2ccccc2)CCN(Cc2ccccc2)CC1 | · | 3.4 | 0.4 | 0.8 | -0.6
Cc1cc(Cl)ccc1OCC(=O)N1CCN(C)CC1 | 23.4* | -0.9 | -13.0 | 0.1 | -11.0
CN(C)c1ccc([N+](=O)[O-])c([N+](=O)[O-])c1 | 28.7* | 2.5 | 3.2 | 0.0 | 0.8
CC[n+]1c(-c2ccccc2)c2cc(N)ccc2c2ccc(N)cc21 | 46.9* | 3.5 | -15.4 | 3.7 | -2.7
CCn1nc(/C=C/c2ccccc2)nc2c(=O)n(C)c(=O)nc1-2 | 26.9* | -3.1 | 4.0 | 0.6 | -0.7
Cc1ccc(C2(O)CCN3CCCCC32)cc1 (stereo unspecified) | 28.6* | 9.4 | 9.7 | 0.3 | -0.3
Cc1ccc(OC(=O)N(C)C[C@H]2OCc3cnnn3CCCC(=O)N([C@H](C)CO)C[C@H]2C)cc1 | · | 2.3 | 1.8 | 0.1 | 4.0
COc1ccccc1OCCCn1cc(C(=O)C2CC2)c2ccccc21 | -17.6 | -13.3 | 5.7 | -0.1 | -0.2
CC1C(=O)OC2CCN3CC4OC4(COC(=O)C(C)(O)C1(C)O)C23 (stereo unspecified) | 25.5* | 5.8 | -14.4 | -1.3 | 0.0
SMILES | CendR NRP1 mod | sPLA2-III inh | ADAM10 inh | proKLK7 act | ADAM17 inh
N#CC1c2ccccc2-n2nncc2CN1C(=O)c1cccnc1 (stereo unspecified) | · | 5.5 | -3.4 | 0.1 | -5.4
C[n+]1c(-c2ccccc2)sc2ccccc21 | 0.1 | -9.0 | 8.3 | 0.5 | -2.0
NC(Cc1ccccc1)[P+](=O)O (stereo unspecified) | · | 9.2 | -4.0 | 0.5 | -3.3
O=C(NCCN1CCC2(CC1)C(=O)NCN2c1ccccc1)c1ccc(OC(F)(F)F)cc1 | · | 2.1 | -15.3 | 0.4 | -7.9
CCC(COC(=O)c1cc(OC)c(OC)c(OC)c1)(c1ccccc1)N(C)C (stereo unspecified) | 22.9*! | -1.6 | -5.4 | 0.1 | -3.6
CCn1nc(-c2cccs2)nc2c(=O)n(C)c(=O)nc1-2 | 30.2* | · | · | · | ·
